Screening data: PubChem, National Center for Advancing Translational Sciences (NCATS)
This is a sample that favours compounds with a hit; in the whole collection about 4.2% have one here.
Sfp inh: qHTS Assay for Inhibitors of Bacillus subtilis Sfp phosphopantetheinyl transferase (PPTase). Potency, µM, for inactives: largest response in the series, negative = inhibition, hits mostly inhibitors. 4'-phosphopantetheinyl transferase ffp (Bacillus subtilis), Q9F4F7. AID 1490, 2009. Biochemical Sfp PPTase activity, qHTS. 310,000 tested, 3.5% active;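 also: the enzyme is Sfp with the accession as filed and its product quenches rhodamine fluorescence; 0% = enzyme reaction without inhibitor and -100% = no enzyme wells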
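After 15 min at room temperature with compound, 15 nM Sfp received 5 uM rhodamine-CoA plus 12.5 uM BHQ-2-ybbR (50 mM Hepes pH 7.6, 10 mM MgCl2). Rate came from the fluorescence difference over 30 min, ex 525/em 598 nm.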
12-LOX inh: Primary qHTS assay for inhibitors of human arachidonate 12S-lipoxygenase (ALOX12): Round 2. Polyunsaturated fatty acid lipoxygenase ALOX12 (Homo sapiens), P18054. purified 12hLO, xylenol orange hydroperoxide absorbance. Potency, µM (doses to about 108 µM), for the others: at the top dose activity change, negative = inhibition, hits mostly inhibitors. 580,000 tested, 1.1% active. AID 1671190, 2021
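Purified human 12hLO at 150 nM in 25 mM Hepes, 0.01% Triton X-100, pH 7.0, preincubated 15 min at room temperature with compound. Reaction started with 40 uM arachidonic acid, 30 min at room temperature. Hydroperoxide measured by Fe-xylenol orange, 573/405 nm absorbance ratio.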
VDR inh: Inhibitors of the vitamin D receptor (VDR): qHTS | Vitamin D3 receptor (Homo sapiens), P11473 | VDR-SRC2-3 peptide fluorescence polarization, 2 h | Potency, µM, without a hit: max response, negative = inhibition, most hits filed as inhibitors | 400,000 tested, 0.93% active
Target sequence (P11473 whole entry, looked up): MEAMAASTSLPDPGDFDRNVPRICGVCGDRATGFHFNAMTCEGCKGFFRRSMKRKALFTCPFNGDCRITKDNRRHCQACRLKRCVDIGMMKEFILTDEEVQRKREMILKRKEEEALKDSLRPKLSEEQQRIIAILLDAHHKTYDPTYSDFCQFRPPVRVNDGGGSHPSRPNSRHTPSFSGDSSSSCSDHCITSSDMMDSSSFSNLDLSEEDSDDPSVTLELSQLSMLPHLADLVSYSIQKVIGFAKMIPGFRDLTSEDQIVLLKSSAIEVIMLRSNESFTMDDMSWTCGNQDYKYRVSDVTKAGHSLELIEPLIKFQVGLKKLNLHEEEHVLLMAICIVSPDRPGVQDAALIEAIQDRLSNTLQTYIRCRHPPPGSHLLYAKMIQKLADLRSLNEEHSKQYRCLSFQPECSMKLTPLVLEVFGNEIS
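Measured by FP: displacement of SRC2-3 coactivator peptide from VDR by library compounds, following a two-hour ambient incubation.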
PLK1 PBD block: qHTS for Inhibitors of PLK1-PDB (polo-like kinase 1 - polo-box domain): Primary Screen. Serine/threonine-protein kinase PLK1 (Homo sapiens), P53350. Plk1 PBD binding of FITC phosphopeptide, fluorescence polarization. Potency, µM, inactives show max response, negative = inhibition, actives largely listed as inhibitors. 360,000 tested, 2.8% active. AID 720504, 2013; also: series mostly up to about 57 µM; nearly all actives have a fitted effect of over 65% in size
Numbers without * were called inactive; u = inconclusive; x = not tested or not shown; ! = not active in a repeat; [ ] = dose if it differs, or a comment. Calls follow the shape of the dose curve; as a rule, active = well fitted curve in the direction sought with a large enough effect; inconclusive = small, poorly fitted or top-dose-only effect, or another doubt; inactive = no such curve, though single readings can be large; an effect the other way counts as inactive or inconclusive. Unless noted, % is scaled to controls: 0 for no effect and ±100 for the full control effect; potency is read from the fitted curve at half-maximal effect.

SMILES	Sfp inh	12-LOX inh	VDR inh	PLK1 PBD block
Cc1ccc(NC(=O)CSc2ncn[nH]2)cc1S(=O)(=O)N1CCOCC1	17.2%	-4.7%	10.4%	-9.9%
O=C(NC1CCN(c2cc(C(F)(F)F)ncn2)CC1)c1ccccc1F	x	-13.8%	x	x
COc1ccccc1NC(=O)c1ccccc1NC(=O)c1cc(Cl)ccc1NC(=O)c1ccco1	15.8µM*	u	7.0%	-4.6%
COc1cccc(-c2nnc(SCC(=O)NCc3ccc4c(c3)OCO4)n2Cc2ccco2)c1	39.8µM*	u	15.5%	-12.5%
O=C(COC(=O)Cc1ccsc1)Nc1cccc(F)c1	x	2.3%	89.1µM*	-5.7%
O=C1Nc2cc(Cl)cnc2N2CCCC12 (centres undefined)	50.1µM*	u	u	29.9µM*
Cc1ccc(-c2cc(C(=O)NCCCn3ccnc3)c3cc(Br)ccc3n2)o1	-5.5%	x	-5.7%	23.8µM*
COc1ccc(C2CC(O)(c3ccccc3)Oc3c(C)ccc(C(C)C)c32)cc1 (centres undefined)	27.1%	x	-8.4%	x
Cn1c(=O)[nH]c2c(cnn2C)c1=O	x	-6.9%	-27.3%	0.1%
CCOCC(=O)Nc1nnc(COCC)s1	3.6%	-22.6%	14.3%	u
CCCCCn1c(SCCN2CCOCC2)nc2c1c(=O)[nH]c(=O)n2C	50.1µM*	-12.0%	-6.2%	29.9µM*
Nc1ccccc1Sc1ccccc1[N+](=O)[O-]	-1.9%	-8.9%	-5.3%	-4.0%
O=C(O)CCC(=O)Nc1ccc(N2CCCCCC2)cc1	22.4µM*	u	u	-7.4%
C(=N\N1CCN(C2c3ccccc3-c3ccccc32)CC1)/c1cccs1	12.6%	4.1%	-3.6%	-5.0%
NC(=O)CCN1CCN(Cc2cn[nH]c2-c2cccc3ccccc23)CC1	9.6%	-4.2%	22.9%	19.2%
CCCCCCCCCCC[N+](C)(C)CC/C=C1/c2ccccc2Sc2ccc(Cl)cc21	39.8µM*	x	-20.9%	u
Clc1ss/c(=N\c2ccccn2)c1Cl	35.5µM*	-43.4%	-2.8%	-27.8%
CCCCOC(=O)Nc1nnc(C(C)C)s1	9.3%	-9.2%	3.8%	-8.8%
Cn1ccc2cc3c(cc21)CCN3C(=O)Nc1cccnc1	u	9.68µM*!	u	-15.7%
Cc1ccc(S(=O)(=O)N(C)CC(=O)N2CCN(C(=O)c3ccco3)CC2)cc1	-13.0%	0.0%	-2.0%	2.7%
Cc1cccc(OCc2n(CC(=O)OC3CC(C)CCC3C(C)C)c3ccccc3[n+]2C)c1 (centres undefined)	25.1µM*	x	-4.5%	-11.7%
CCN(CC)C(=O)CSc1nc(-c2cccs2)cc(-c2cccs2)c1C#N	7.94µM*	u	u	11.9µM*
Fc1ccccc1SCc1nnc(-c2ccccc2Br)o1	-30.0%	-3.2%	44.7µM*	3.36µM*
COc1ccc(C)cc1NC(=O)CSc1ccc(-c2ccco2)nn1	17.8µM*	0.0%	u	u
CNC(=O)/C(C#N)=c1\s/c(=C/C(=O)OC)c(=O)n1-c1ccccc1	8.3%	-4.2%	0.6%	-13.1%
SMILES	Sfp inh	12-LOX inh	VDR inh	PLK1 PBD block
COc1ccc(C[C@H]2CN3C(=NC[C@H]3Cc3ccccc3)N2CCNC(=O)c2ccc(C)c(Br)c2)cc1	50.1µM*	x	0.8%	-4.6%
COc1cc(NS(=O)(=O)c2ccc(NC(=S)NC(=O)c3sc4ccccc4c3Cl)cc2)ncn1	-29.8%	-16.7%	u	15µM*
CCNC(=O)N1CCC(CCOC)(NS(=O)(=O)c2cccc3cccnc23)CC1	x	26.6%	x	x
CC(C)(C)C(=O)NNC(=O)c1cnccn1	79.4µM*	7.2%	-6.0%	-11.3%
COc1cc2[nH]c(Cl)c([N+](=O)[O-])c2cc1OC	89.1µM*	-5.5%	u	-18.5%
CCC(CC)C(=O)N(C)c1c(C)nc2c(OCCOc3ccc(F)cc3)cccn12	x	-8.9%	x	-1.6%
COc1cc2cc3c4c(cc(OC)c(OC)c4c2cc1OC)CCN3C	70.8µM*	x	x	x
O=C(O)c1ccc(-c2cccc(Cl)c2)o1	x	-21.5%	-12.0%	-9.6%
Cc1ccccc1-c1cncnc1NCCN1CCOCC1	-28.3%	-24.0%	u	x
N#C/C(C(=O)N1CCCCC1)=C1\Nc2ccccc2S1	-19.2%	0.0%	4.9%	-14.5%
O=C1c2ccccc2NC(c2cccc(Br)c2)N1CCCN1CCOCC1 (centres undefined)	x	26.8%	x	x
Cc1cc(C)c2c(=O)cc(C(F)(F)C(F)(F)C(F)(F)C(F)F)oc2c1	x	12.8%	x	x
O=S(=O)(O)c1cc(Cl)cc(N=Nc2ccc(O)cc2O)c1O	x	44.7µM*	u	u
COc1ccc(S(=O)(=O)NC(C)C(=O)NCc2cccnc2)cc1C (centres undefined)	x	14.6%	-12.1%	-9.0%
CC(Sc1ccccc1)C(=O)Nc1cccc(-n2cnnn2)c1 (centres undefined)	x	-18.8%	x	x
COc1ccc(O)c(O)c1/C=C1\[C@@H](C)CCC2C(C)(C)CCC[C@]12C (some centres undefined)	x	2.24µM*	x	x
O=C1NC(=O)/C(=C/c2ccc(-c3cc(C(=O)O)ccc3Cl)o2)S1	31.6µM*	u	-21.4%	u
C=C(c1ccc(C(=O)O)cc1)c1cc2c(cc1C)C(C)(C)CCC2(C)C	-21.0%	u	u	x
C#CC(=O)CC1(CN(Cc2ccccc2)C(=O)OC(C)(C)C)CCCCC1	x	-18.1%	u	11.9µM*
COc1ccc(-c2nc(CS(=O)CC(=O)NC3CCCC3)c(C)o2)cc1 (centres undefined)	13.3%	-13.5%	u	26.7µM*
c1ccc2c(-c3[nH]ncc3CNCCCn3ncc4ccccc43)cccc2c1	-9.7%	-11.6%	u	23.8µM*
N=c1c(S(=O)(=O)c2ccccc2)cc2c(=O)n3ccccc3nc2n1C1CCCCC1	x	10.1%	-25.5%	21.2µM*
O=C(C1CCN(S(=O)(=O)c2cnc[nH]2)CC1)N1CCn2c1nc1ccccc12	18.1%	18.5%	-5.7%	-4.9%
Clc1ccc(-c2ccn[nH]2)cc1	-16.3%	u	-8.7%	-8.2%
O=C(CCS(=O)(=O)c1nc(-c2cccs2)cc(C(F)(F)F)n1)Nc1ccc(OC(F)(F)F)cc1	x	u	14.1µM*	x
COc1ccc(NC(=O)c2sc3nc(-c4cccnc4)ccc3c2N)cc1	-25.9%	413.5%	1.4%	-17.7%
Cc1ccc(-n2ncc3c(NCCc4ccc(S(N)(=O)=O)cc4)ncnc32)cc1	x	-18.4%	3.7%	x
Cc1cccc(C)c1NC(=O)C1CCCN1C(=O)Nc1cccc(F)c1 (centres undefined)	18.4%	21.8%	-10.9%	1.2%
CC1=NN(c2ccccc2)C(=O)C1=Cc1ccccc1	x	u	x	4.74µM*
N#CCSc1n[nH]c2nc3c(c(=O)n12)C1(CCCCC1)Cc1ccccc1-3	50.1µM*	0.1%	-11.5%	u
